Experimental data reported in PubChem BioAssay (NCI).
Several values for one entry are separate records, joined by “and”; a condition that tells them apart may be missing. Identical values can stand only once. Compounds without any hit were thinned out: in the full panel of roughly 83,000, 20% have a hit.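 Single-dose data. Exposure time 48 hours. Values below 10 considered active.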 A number with no mark means an inactive call. Activity calls are given as the source filed them.

The compounds below were run on T-47D breast (assay: NCI-60 one-dose screen, 48 h (100 = growth as untreated, 0 = no growth, -100 = all killed)). Settings: 10 µM unless noted.

Compound	growth
S=C(Nc1ccc(OCc2nc3ccc(Cl)cc3[nH]2)cc1)NC1CCCCC1	17.3%
CC(C)(C)C(=O)c1c2c(c3ccc4c5ccccc5ccc4n13)C(=O)c1ccccc1C2=O	95.6%
COc1ccc(-c2cc(C)nc3[nH]c(=O)sc23)cc1	-15.1% (active)
O=C(Nc1nc2ccccc2s1)Nc1ccccc1Cl	68%
COC(=O)c1cc(C(=O)C(C)(C)C)n2c3ccccc3c3ccccc3c12	47.1%
CC(=O)Nc1cccc(-n2c(COc3ccc(I)cc3)nc3ccccc32)c1	54.6% and 107%
COc1ccc(N=Nc2c(N)nn3c(-c4cc5ccccc5oc4=O)ccnc23)cc1	53.2%
O=C(Nc1ccc(S(=O)(=O)N2CCCCC2)cc1)C(Cl)Cl	101%
CC(C)(C)OC(=O)N1C/C(=C\c2ccc(F)cc2)C(=O)/C(=C/c2ccc(F)cc2)C1	14.4%
O=C(COc1ccc(/C=C2/C(=O)Nc3ccc(Cl)cc32)cc1)Nc1ccc(Br)cc1	-22% (active)
O=C(Cn1c(-c2ccccc2)nc2ccccc21)N=Nc1c(O)[nH]c2ccc(Br)cc12	-59.4% (active)
COc1cccc(-c2ccc(/C=N/NC(=O)c3[nH]c4ccc(Br)cc4c3-c3ccccc3)s2)c1	52.9%
O=C(c1ccc(Cl)cc1)C1[C@H](c2ccccc2Cl)[C@@H](c2ccccc2)NC12C(=O)Nc1ccc(Cl)cc12 (stereo partly specified)	-71.1% (active)
COc1ccc(-c2cc(-c3ccccc3)c(C#N)c(=O)[nH]2)cc1S(N)(=O)=O	102%
CN(C)c1nc(NCCNS(=O)(=O)c2ccc(C(=O)/C=C/c3ccccc3)cc2)nc(N2CCOCC2)n1	73.1%
N#CC1=C(c2cccs2)Nc2c(c(-c3ccccc3)nn2-c2ccccc2)C12C(=O)Nc1ccc(Cl)cc12 (stereo unspecified)	11%
C#CCN(C)CCCOc1ccc(N(C)C(=O)c2cc(C(C)C)c(O)cc2O)cc1Cl	11%
COc1ccc2c(c1)C(=O)N(C)C2C1c2c(cc3c(c2OC)OCO3)CCN1C (stereo unspecified)	56.3%
Cc1ccc(N=Nc2c(N)nn3c(-c4cc5cc(Br)ccc5oc4=O)ccnc23)cc1	56.4%

Compound	growth
O=C(CSc1nnc(-c2ccc(-c3nc4ccc(Cl)cc4[nH]3)cc2)o1)Nc1ccccc1	93.3%
COc1ccc2ccccc2c1/C=C1\SC(=Nc2ccc(O)cc2)NC1=O	36.4%
Cc1ccc(N=Nc2c(N)nn3c(-c4cc5ccccc5oc4=O)ccnc23)cc1	55.7%
COc1ccc2nc(NC(=O)c3ccc(N(C)C)cc3)sc2c1	69%
CC1=C(C)C(=O)C(N2CCSCC2)=CC1=O	105%
O=C(CSc1nnc(-c2ccc(-c3nc4ccccc4[nH]3)cc2)o1)Nc1ccc(Cl)cc1	23.8%
CC[C@]12C=CCN3CC[C@]4(C(=C(C(=O)OC)C1)Nc1cc(OC)c([C@@H]5[C@H]6O[C@H]6[C@@]6(CC)CC(C(=O)OC)=C7Nc8cc(OC)ccc8[C@@]78CCN5[C@@H]68)cc14)[C@@H]32	25.7%
CC(=O)c1ccc2c(N)c(C(=O)Nc3ccc(C(F)(F)F)cc3)sc2n1	18.1%
COc1ccc2c(c1)N=c1c-2cc2c(O)[nH]c(=S)n2c1=O	46.4%
CN1CCN(CCS(=O)(=O)Nc2cc(-c3ccc4ncnc(Nc5ccc(F)c(Cl)c5)c4c3)cnc2Cl)CC1	-6.97% (active)
C[C@@H](Nc1c(C#N)cnc2ccc(-c3cnc4[nH]ncc4c3)cc12)c1ccccc1	10.9%
CN1CCc2c(sc3ncnc(N/N=C/c4cccc(Cl)c4Cl)c23)C1	-6.02% (active)
COc1ccc(C2=NN(C(=O)[C@H]3[C@@H](c4ccco4)c4sc(=O)[nH]c4S[C@@H]3C)C(c3ccc4ccccc4c3)C2)cc1 (stereo partly specified)	9.22% (active)
N#Cc1c(-c2ccc(F)cc2)nc(SCc2ccc(F)cc2)nc1N1CCNCC1	-66.9% (active)
O=C(CSc1nnc(-c2ccc(-c3nc4ccccc4[nH]3)cc2)o1)Nc1ccc(Br)cc1	32.8%
CN(C)CCCNC(=S)Nc1ccc(/C=C/c2ccc(Cl)cc2)cc1	-48.7% (active)
N/C(=N\c1nc2ccccc2s1)NC(=O)Nc1ccccc1F	31.1%
CN1C(=O)/C(=C\C(=O)c2cc3ccccc3oc2=O)c2ccccc21	67.4%
COc1ccc(-n2c(NC(=O)N3CCN(C)CC3)c(C#N)c3ccccc32)cc1	55.2%

Each compound was assayed on BT-549 breast in the same assay as above. Settings: 10 µM unless noted.

Compound	growth
S=C(Nc1ccc(OCc2nc3ccc(Cl)cc3[nH]2)cc1)NC1CCCCC1	13.5%
CC(C)(C)C(=O)c1c2c(c3ccc4c5ccccc5ccc4n13)C(=O)c1ccccc1C2=O	101%
COc1ccc(-c2cc(C)nc3[nH]c(=O)sc23)cc1	58.9%
O=C(Nc1nc2ccccc2s1)Nc1ccccc1Cl	129%
COC(=O)c1cc(C(=O)C(C)(C)C)n2c3ccccc3c3ccccc3c12	111%
CC(=O)Nc1cccc(-n2c(COc3ccc(I)cc3)nc3ccccc32)c1	96.9% and 110%
COc1ccc(N=Nc2c(N)nn3c(-c4cc5ccccc5oc4=O)ccnc23)cc1	29.5%
O=C(Nc1ccc(S(=O)(=O)N2CCCCC2)cc1)C(Cl)Cl	124%
CC(C)(C)OC(=O)N1C/C(=C\c2ccc(F)cc2)C(=O)/C(=C/c2ccc(F)cc2)C1	-88.1% (active)
O=C(COc1ccc(/C=C2/C(=O)Nc3ccc(Cl)cc32)cc1)Nc1ccc(Br)cc1	-34.2% (active)
O=C(Cn1c(-c2ccccc2)nc2ccccc21)N=Nc1c(O)[nH]c2ccc(Br)cc12	-53.7% (active)
COc1cccc(-c2ccc(/C=N/NC(=O)c3[nH]c4ccc(Br)cc4c3-c3ccccc3)s2)c1	-26.9% (active)
O=C(c1ccc(Cl)cc1)C1[C@H](c2ccccc2Cl)[C@@H](c2ccccc2)NC12C(=O)Nc1ccc(Cl)cc12 (stereo partly specified)	-87.2% (active)
COc1ccc(-c2cc(-c3ccccc3)c(C#N)c(=O)[nH]2)cc1S(N)(=O)=O	89.5%
CN(C)c1nc(NCCNS(=O)(=O)c2ccc(C(=O)/C=C/c3ccccc3)cc2)nc(N2CCOCC2)n1	94.3%
N#CC1=C(c2cccs2)Nc2c(c(-c3ccccc3)nn2-c2ccccc2)C12C(=O)Nc1ccc(Cl)cc12 (stereo unspecified)	-21.7% (active)
C#CCN(C)CCCOc1ccc(N(C)C(=O)c2cc(C(C)C)c(O)cc2O)cc1Cl	9.45% (active)
COc1ccc2c(c1)C(=O)N(C)C2C1c2c(cc3c(c2OC)OCO3)CCN1C (stereo unspecified)	68.5%
Cc1ccc(N=Nc2c(N)nn3c(-c4cc5cc(Br)ccc5oc4=O)ccnc23)cc1	53%

Compound	growth
O=C(CSc1nnc(-c2ccc(-c3nc4ccc(Cl)cc4[nH]3)cc2)o1)Nc1ccccc1	80%
COc1ccc2ccccc2c1/C=C1\SC(=Nc2ccc(O)cc2)NC1=O	-22.6% (active)
Cc1ccc(N=Nc2c(N)nn3c(-c4cc5ccccc5oc4=O)ccnc23)cc1	74.5%
COc1ccc2nc(NC(=O)c3ccc(N(C)C)cc3)sc2c1	58.7%
CC1=C(C)C(=O)C(N2CCSCC2)=CC1=O	91%
O=C(CSc1nnc(-c2ccc(-c3nc4ccccc4[nH]3)cc2)o1)Nc1ccc(Cl)cc1	-0.131% (active)
CC[C@]12C=CCN3CC[C@]4(C(=C(C(=O)OC)C1)Nc1cc(OC)c([C@@H]5[C@H]6O[C@H]6[C@@]6(CC)CC(C(=O)OC)=C7Nc8cc(OC)ccc8[C@@]78CCN5[C@@H]68)cc14)[C@@H]32	62.8%
CC(=O)c1ccc2c(N)c(C(=O)Nc3ccc(C(F)(F)F)cc3)sc2n1	43.4%
COc1ccc2c(c1)N=c1c-2cc2c(O)[nH]c(=S)n2c1=O	32.4%
CN1CCN(CCS(=O)(=O)Nc2cc(-c3ccc4ncnc(Nc5ccc(F)c(Cl)c5)c4c3)cnc2Cl)CC1	-53% (active)
C[C@@H](Nc1c(C#N)cnc2ccc(-c3cnc4[nH]ncc4c3)cc12)c1ccccc1	-21.7% (active)
CN1CCc2c(sc3ncnc(N/N=C/c4cccc(Cl)c4Cl)c23)C1	63.3%
COc1ccc(C2=NN(C(=O)[C@H]3[C@@H](c4ccco4)c4sc(=O)[nH]c4S[C@@H]3C)C(c3ccc4ccccc4c3)C2)cc1 (stereo partly specified)	76.2%
N#Cc1c(-c2ccc(F)cc2)nc(SCc2ccc(F)cc2)nc1N1CCNCC1	82.7%
O=C(CSc1nnc(-c2ccc(-c3nc4ccccc4[nH]3)cc2)o1)Nc1ccc(Br)cc1	37.1%
CN(C)CCCNC(=S)Nc1ccc(/C=C/c2ccc(Cl)cc2)cc1	-69.2% (active)
N/C(=N\c1nc2ccccc2s1)NC(=O)Nc1ccccc1F	30.2%
CN1C(=O)/C(=C\C(=O)c2cc3ccccc3oc2=O)c2ccccc21	27.8%
COc1ccc(-n2c(NC(=O)N3CCN(C)CC3)c(C#N)c3ccccc32)cc1	57.7%
